According to PubChem BioAssay AID1159580 (chemical genetic matrix, 2015):
Screen size: about 5,500 compounds; about 2,000 (36%) were called active. Another 18% or so got no clear call; they are omitted. No stated cut-off is given here; in the data, active means normalized growth mostly below about 0.91 (no sharp cut-off); inconclusive means no clear call, values can overlap the other calls; inactive means mostly above about 0.92. This is one part of the list.

Assay: chemical genetic growth profiling, strain panel (AID 1159580);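 further: tested at 20 µM; growth read once vehicle control cultures reached saturation at 30 °C; 1 = growth at the plate median or of vehicle wells; lower values mean less growth of the strain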
Details: S. cerevisiae deletion strains, growth OD

Measured: normalized growth

CC(N)=NCCCC[C@@H](N)C(=O)O
inactive: locus YAL013W, strain DEP1, active compounds read low 1.01 | locus YAL040C, strain CLN3, active compounds read low 0.998 | locus YCL061C, strain MRC1 (second series), active compounds read low 1.01 | locus YDR150W, strain NUM1, active compounds read low 1 | locus YDR363W, strain ESC2, active compounds read low 1.01 | locus YER002W, strain NOP16, active compounds read low 0.994 | locus YJR075W, strain HOC1, active compounds read low 1 | locus YMR263W, strain SAP30, active compounds read low 1.01 | locus YNL128W, strain TEP1, active compounds read low 1.02 | locus YNL175C, strain NOP13, active compounds read low 1 | locus YNL197C, strain WHI3, active compounds read low 1.01 | locus YNL224C, strain SQS1, active compounds read low 1.01 | locus YNL322C, strain KRE1, active compounds read low 1.02 | locus YOR083W, strain WHI5 (second series), active compounds read low 1.01 | locus YPL055C, strain LGE1, active compounds read low 1
